Experimental data taken from PubChem BioAssay.
A number with no mark means an inactive call.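 Rule for the calls: active = compounds killing one labelled cell type while sparing the other, by normalised counts and ratio limits, not self-fluorescent; inactive = the rest.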

Assay: EMT-state selective cytotoxicity in co-culture – imaging, PC-3E GFP, TEM4-18 mCherry, primary screen (AID 1345086);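 note: normalised mesenchymal count divided by normalised epithelial count so high means epithelial killing; cells exposed to compound for 72 h before imaging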
Conditions: PC-3E GFP / TEM4-18 mCherry co-culture, imaging cell counts; at 1 µM; actives lie on both sides; counts scaled to control wells, 1 = unselective
Molecule `Cc1ccc(S[C@H]2OC(COCc3ccccc3)C(O)[C@@H]3OC(=O)N[C@H]23)cc1` (some centres undefined) has a red/green cell ratio (normalised) of 1.07. Molecule `COc1cc(O)c(C(C)=O)c(O)c1` has a red/green cell ratio (normalised) of 0.99. In the case of `CC(=O)O[C@H]1CC2CCC3C(CC[C@@]4(C)C3C[C@H]([N+]3(C)CCCCC3)[C@@H]4OC(C)=O)[C@@]2(C)C[C@@H]1N1CCCCC1` (some centres undefined), the red/green cell ratio (normalised) is reported as 0.86. In the case of `C[C@@H](Oc1ccc(Oc2ccc3ncc(Cl)nc3c2)cc1)C(=O)O`, the red/green cell ratio (normalised) is reported as 0.86. With `Cc1cn(CC(=O)O)c(=O)[nH]c1=O` the red/green cell ratio (normalised) was 0.86. `C=C1C2=C(C(=O)N1OC)[C@H](O)[C@](C)(O)[C@H](CCCCC)O2` gave a red/green cell ratio (normalised) of 1.13. For `CC(=O)OCC[C@H](C)CCC=C(C)C`, the red/green cell ratio (normalised) was 1.13. `O=C1C=CC2=C3c4cc(O)c(O)cc4C[C@@]3(O)COC2=C1` gave a red/green cell ratio (normalised) of 1.29. In the case of `O=C1CC(c2ccc(O)cc2)Oc2ccccc21` (centres undefined), the red/green cell ratio (normalised) is reported as 1.07. Molecule `COc1cc(OC)c2c(c1)OC(c1ccccc1)CC2=O` (centres undefined) has a red/green cell ratio (normalised) of 1.1. `CC(=O)OC1CC(C)OC(=O)CCC(O)CC1=O` (centres undefined) showed a red/green cell ratio (normalised) of 0.98. Work on `CC(C)/C(O)=C1/C(=O)O[C@@H](c2ccoc2)[C@]2(C)C(O)[C@@H](O)[C@@]34OC5(C)OC67CC(C)(C(O)[C@]6(O)[C@@H](O)[C@]3(O5)C12)[C@H](CC(=O)O)C74C` (some centres undefined) yielded a red/green cell ratio (normalised) of 1.06. Work on `CO[C@H]1/C=C/C[C@@H](C)OC(=O)c2c(O)cc(O)cc2CC(=O)CCC1` yielded a red/green cell ratio (normalised) of 1.01. For `C[C@]12C=CC(=O)NC1CCC1C2CC[C@@]2(C)C1CC[C@@H]2C(=O)Nc1cc(C(F)(F)F)ccc1C(F)(F)F` (some centres undefined), the red/green cell ratio (normalised) was 0.83. In the case of `O=c1c(-c2ccc(O)cc2)coc2c(C3O[C@H](CO)[C@@H](O)[C@H](O)[C@H]3O)c(O)ccc12` (some centres undefined), the red/green cell ratio (normalised) is reported as 1. For `COc1ccc(-c2cc(=O)c3c(O)cc(OC)cc3o2)cc1`, the red/green cell ratio (normalised) was 1.15. Molecule `c1ccc(SCC2CCCNC2)cc1` (centres undefined) has a red/green cell ratio (normalised) of 0.86. `CCO[C@H]1OC(C(=O)OC)C(OC(=O)CCC(=O)O)[C@H](OC(=O)c2ccccc2)[C@@H]1OC(=O)c1ccccc1` (some centres undefined) showed a red/green cell ratio (normalised) of 0.91. `CC(C)CCCC(C)C1CCC2C3CC[C@H]4CC(=O)CC[C@]4(C)C3CC[C@]12C` (some centres undefined) gave a red/green cell ratio (normalised) of 0.94. With `CC(CCC(=O)O)[C@H]1CCC2C3C(C[C@H](O)[C@@]21C)[C@@]1(C)CC[C@@H](O)C[C@H]1C[C@H]3O` (some centres undefined) the red/green cell ratio (normalised) was 0.97. Work on `C[C@@H]1CC[C@H]2C(C)(C)C3CC12CC[C@@]3(C)O` (some centres undefined) yielded a red/green cell ratio (normalised) of 0.98. In the case of `COc1cc2c(cc1OC)C1C(=O)c3c(O)cc4c(c3OC1CO2)C=CC(C)(C)O4` (centres undefined), the red/green cell ratio (normalised) is reported as 0.7. Molecule `COC(=O)C1O[C@H](OCc2ccc(OC)cc2)[C@@H](OC(=O)c2ccccc2)[C@@H](OC(=O)c2ccccc2)C1O` (some centres undefined) has a red/green cell ratio (normalised) of 0.84. For `CCN1CC(CCN2CCOCC2)C(C(c2ccccc2)c2ccccc2)C1=O` (centres undefined), the red/green cell ratio (normalised) was 0.72. `CC(=O)OCC(=O)[C@@]1(O)CCC2C3C[C@H](C)C4=CC(=O)C=CC4(C)C3[C@@H](O)CC21C` (some centres undefined) gave a red/green cell ratio (normalised) of 1.09. With `NC(=O)NCCCC(N)C(=O)O` (centres undefined) the red/green cell ratio (normalised) was 1.05. With `CC(C)CC1OC23SCC(c4ccccc4)N2C(=O)C1C(C)(C)S3` (centres undefined) the red/green cell ratio (normalised) was 0.9. Work on `O=C(O)c1cn(C2CC2)c2cc(N3CCN(c4ccc(Cl)cc4Cl)CC3)c(F)cc2c1=O` yielded a red/green cell ratio (normalised) of 0.98. `C/C=C/C1=CC(=O)[C@H](O)[C@H]1O` gave a red/green cell ratio (normalised) of 1.04. Molecule `COc1c(N2CC[C@@H](CN)C2)c(F)cc2c(=O)c(C(=O)O)cn(CCCN3C(=O)c4ccccc4C3=O)c12` has a red/green cell ratio (normalised) of 1.07. In the case of `O=C(O)CCC(=O)OC1C(CO)O[C@H](Sc2ccccc2)[C@H]2NC(=O)O[C@@H]12` (some centres undefined), the red/green cell ratio (normalised) is reported as 1.26. With `C=C1OC(=O)[C@]2([C@H](C)C=C[C@H](O)[C@@H]2O)[C@@H]1O` the red/green cell ratio (normalised) was 0.98. `CC(=O)O[C@H]1C[C@@]2(C)C(CCC3[C@@]4(C)C=CC(=O)[C@@H](C)C4[C@H](OC(C)=O)C(=O)[C@@]32C)/C1=C(/CCC=C(C)C)C(=O)O` (some centres undefined) gave a red/green cell ratio (normalised) of 0.99. With `CC1CN(c2c(F)c(N)c3c(=O)c(C(=O)O)cn(C4CC4)c3c2F)C[C@H](C)N1` (some centres undefined) the red/green cell ratio (normalised) was 0.99. `COC1=CC(=O)OC1(O)C(C)C` (centres undefined) showed a red/green cell ratio (normalised) of 1.07. `COCC1O[C@@H](OC)[C@@H](OCc2ccccc2)[C@@H](OCc2ccccc2)C1O` (some centres undefined) showed a red/green cell ratio (normalised) of 0.86. With `Clc1ccc2ncc(Cl)nc2c1` the red/green cell ratio (normalised) was 1.15. `O=Cc1ccccc1O[C@@H]1O[C@H](CO)[C@H](O)[C@@H](O)[C@H]1O` showed a red/green cell ratio (normalised) of 0.97. `O=C(Nc1ccccc1)Nc1ccc(CO)cc1` showed a red/green cell ratio (normalised) of 0.81.
